Source: PubChem BioAssay (several laboratories)
Mtb BioA inh: blocks M. tuberculosis BioA enzyme activity. purified M. tuberculosis BioA enzyme, plate reader. inhibition, % at 9.99 µM. 360,000 tested, 0.096% active. AID 602481; in the data active means inhibition above about 40%
Mtb betalactam: beta-lactam sensitization of Mtb H37Rv | 330,000 tested, 0.27% active | AID 434955 | inhibition, % at 25 µM | M. tuberculosis H37Rv growth with meropenem, percent inhibition; call rule not given here;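 further: growth measured after seven days incubation then overnight dye step; 0% = bacteria only wells and 100% = bacteria with antibiotic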
RN4220 kill: kills Staphylococcus aureus RN4220; S. aureus RN4220 growth, OD600, 16 h; inhibition, % (test concentration not listed); 330,000 tested, 0.33% active; AID 1259311; in the data active means inhibition above about 85%;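 further: plate controls were untreated cells for no effect and reference antibiotic for full effect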
PfHsp40 yeast: compounds rescuing yeast from Plasmodium falciparum HSP40 toxicity; AID 504582; S. cerevisiae expressing PfHsp40, growth rescue, ATP luminescence; 340,000 tested, 0.68% active; growth rescue, % at 12.5 µM; in the data active means growth rescue above about 28%, passing the limit was not always enough;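 further: yeast W303a lacking pdr1 and pdr3 grown in galactose medium; growth measured after three days at 30 °C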
Sa ugtP lethal: compounds lethal to S. aureus RN4220 ugtP deletion mutant. OD600 growth, 16 h. growth inhibition, % (concentration not given with the values). 330,000 tested, 0.54% active. AID 1259309; in the data active means growth inhibition above about 68%;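 further: plate controls were untreated wells for no effect and antibiotic for full effect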
Starred values were filed as active, the others as inactive; · = no result given. A selection: hits, their analogues and other compounds. The true share with any hit is near 0.9%.

SMILES	Mtb BioA inh	Mtb betalactam	RN4220 kill	PfHsp40 yeast	Sa ugtP lethal
CCOC(=O)c1c(-c2ccccc2)nc2ccc(C)cn12	2	19	9	207*	-2
CCn1ncc(/C=N\NC(=O)c2ccc3c(c2)c(C)c(C)n3Cc2ccccc2)c1C	-3	66	·	0	·
Cc1cc(C)cc(NS(=O)(=O)c2cnc(Cl)c(Cl)c2)c1	0	-22	10	0	-31
Cc1ccc2c(c1)S/C(=C/c1ccc[n+](C)c1)N2CCO	·	5	4	0	1
COc1ccc(NC(=O)/C(Cl)=C(/Cl)S(=O)Cc2ccccc2)cn1 (stereo not given)	·	100	51	0	88*
Cc1csc(NC(=O)C(C)Oc2ccc(Cl)cc2C)n1 (stereo not given)	0	41	-8	60*	-3
COC(=O)C1=C(c2ccc(OCc3ccccc3)cc2)CC2CCC1N2C(=O)NCc1cccc(OC)c1 (stereo not given)	·	·	-6	·	-13
O=P(Nc1ccccc1)(Nc1ccccc1)c1ccccc1	·	·	3	43*	2
CC1=CC2=NC(=O)/C(=C\c3cccn3CCOc3cccc(C)c3)C(=N)N2O1	·	-5	2	44*	7
O=C(C=Cc1cccc([N+](=O)[O-])c1)N1CCN(C(=O)c2ccco2)CC1	·	·	0	·	-10
CCOc1ccc(C(C)=O)cc1COC(=O)c1ccccc1C(=O)N(C)Cc1ccccc1	5	·	10	96*	12
O=C(O)c1cc(NCc2c(F)cccc2Cl)ccc1N1CCOCC1	0	-4	6	105*	6
COc1ccc(C(=O)NC(=S)NNC(=O)c2c(-c3ccccc3)noc2C)cc1OC	4	24	35	31*	22
O=C(C1=CC(c2csc3ccccc23)CC(OCCCCO)O1)N1CCN(Cc2ccccc2)CC1 (stereo not given)	·	·	3	·	6
CC(=O)OCC1=C(C(=O)O)N2C(=O)C(NC(=O)c3ccc(F)cc3)C2SC1 (stereo not given)	·	-5	100*	0	100*
Cc1ccc(CCNC(=O)c2nnn(-c3cc(C)cc(C)c3)c2N)cc1	0	11	1	48*	0
O=C(NC1CCCC1)C(c1ccncc1)N(Cc1ccccc1)C(=O)c1ccc(-c2ccccc2)[nH]1 (stereo not given)	·	23	8	0	5
O=C(O)c1ccc(N/N=C/c2ccc(F)c(F)c2)cc1	·	4	·	147*	·
CCN1C(=O)[C@H]2[C@@H](c3ccc(C)cc3)N3C(=O)N(c4ccc(C)cc4)C(=O)[C@@]3(CC)[C@H]2C1=O	-1	-6	·	-2	·
CCOC(=O)C1C2COc3ccc(C)cc3C2N2C(=O)c3cc(C)ccc3NC(=O)[C@@]12C (stereo not given in full)	·	·	1	·	-3
Cc1ccc(CN=c2c([N+](=O)[O-])nn(-c3ccc(Cl)cc3)n2O)cc1	0	100	-4	52*	-2
CCOC1OC(C(=O)N2CCN(Cc3ccc4c(c3)OCO4)CC2)=CC(C(C)(C)C)C1CCCO (stereo not given)	·	·	5	·	3
C=CC(n1cncn1)C(O)(c1ccccc1)c1ccccc1 (stereo not given)	-1	-9	8	146*	-1
S=c1nc(-c2sccc2OCc2ccc(Cl)cc2Cl)[nH][nH]1	·	2	9	45*	-11
C#CCOCCOCCOCCNc1nc(N2CCN(C(=O)Cn3cc(CCCN=C(N)N)nn3)CC2)nc(N2CCN(C(=O)C(CCCCN)n3cc(CCCC)nn3)CC2)n1 (stereo not given)	·	·	5	·	6
SMILES	Mtb BioA inh	Mtb betalactam	RN4220 kill	PfHsp40 yeast	Sa ugtP lethal
CC(C(=O)NCCCn1ccnc1)(c1ccccc1)c1ccccc1	-1	-14	5	0	12
CC(=O)c1ccc(NC(=O)c2ccc3nc(C)sc3c2)cc1	0	2	3	3	5
CCOc1ccc(CCNC(=O)c2cc(C)on2)cc1OCC	5	-25	4	1	-5
CSc1nc(Cl)c(Cc2ccc(OC(C)C)cc2)c(N2CCOCC2)n1	0	36	-5	0	97*
Cc1ccc(NC(=S)NN=Cc2ccc([N+](=O)[O-])s2)cc1	·	·	46	·	72
Cc1sc2ccccc2c1CC1=NCCN1	-1	2	·	0	·
Cc1cccc(C(N)=NOC(=O)c2ccco2)c1	·	·	4	·	-4
O=C(CC1CC=CCCC(Cc2ccc(F)cc2)C(=O)OCC(Cc2ccccc2)NC1=O)NCCO (stereo not given)	·	·	6	·	3
C=CCC[C@@H](Cc1ccc(F)cc1)C(=O)OC[C@@H]1CCCN1C(=O)[C@H](CC=C)CC(=O)N[C@H](CO)Cc1ccccc1	1	10	·	45*	·
CN1CC2C3C(=O)N(C)C(=O)C3[C@](C)(C1=O)N2C(=O)c1ccc(C(C)(C)C)cc1 (stereo not given in full)	·	·	6	·	6
